Source: PubChem BioAssay
Avidin fluor = green autofluorescence of compounds with avidin beads – biophysical, 488/530 nm, flow cytometry, artefact control, profiling panel. compound fluorescence 488/530 nm; stronger effect = higher value. fluorescence (KMESF) at 10 µM. actives 0.38% (n = 220,000); in the data active means fluorescence above about 47
GSH fluor = compound fluorescence on glutathione beads, profiling panel, artefact control, biophysical, 488/530 nm, flow cytometry. GSH beads flow cytometry, compound fluorescence 488/530 nm; stronger effect = higher value. fluorescence (KMESF) at 10 µM. actives 0.25% (n = 190,000). AID 1776, 2009; in the data active means fluorescence above about 89;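 further: glutathione beads carrying GST-tagged Bcl family fusion proteins plus one bare bead set; values are compound well signal with DMSO vehicle wells as background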
RGS4-Gao reg = modulators of RGS4 binding to Galphao, primary screen, biochemical, multiplexed bead flow cytometry; actives 0.33% (n = 220,000); binding response (% of control), % at 10 µM; actives lie on both sides; in the data active means binding response below about 49% or above about 150%; inactive means in between;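 further: fluorescent Galphao activated with aluminum fluoride binding bead-coupled RGS4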
Target sequence (P09471 whole entry, looked up): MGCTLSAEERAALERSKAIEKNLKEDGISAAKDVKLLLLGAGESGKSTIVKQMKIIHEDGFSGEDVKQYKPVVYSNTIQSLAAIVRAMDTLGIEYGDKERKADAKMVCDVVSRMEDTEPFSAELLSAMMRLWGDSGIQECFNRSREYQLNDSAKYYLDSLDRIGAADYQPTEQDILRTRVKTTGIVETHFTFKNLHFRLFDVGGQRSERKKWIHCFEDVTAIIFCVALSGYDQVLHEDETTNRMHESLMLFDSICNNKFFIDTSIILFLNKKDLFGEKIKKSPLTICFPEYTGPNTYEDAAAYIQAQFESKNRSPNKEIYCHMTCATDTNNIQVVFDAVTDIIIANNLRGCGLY
RGS7-Gao reg = RGS7-Galphao binding modulators, primary screen, biochemical, multiplexed bead flow cytometry. actives lie on both sides. binding response (% of control), % at 10 µM. actives 0.35% (n = 220,000). AID 1439, 2008; in the data active means binding response below about 49% or above about 150%; inconclusive means no clear call, values can overlap the other calls; inactive means in between;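 further: fluorescent Galphao held in activated GDP-AlF4 state binding bead-coupled RGS7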
RGS8-Gao reg = RGS8-Galphao binding modulators, primary screen, biochemical, multiplexed bead flow cytometry; Guanine nucleotide-binding protein G(o) subunit alpha (Homo sapiens), P09471; actives lie on both sides; response (percent of control binding), % at 10 µM; actives 0.34% (n = 220,000); in the data active means response below about 60% or above about 140%; inactive means in between;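 further: Galphao activated as the GDP aluminium fluoride complex binding bead-coupled RGS8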
RGS16-Gao = modulators of RGS16 binding to Galphao, primary screen, biochemical, human proteins, multiplexed bead flow cytometry; Regulator of G-protein signaling 16 (Homo sapiens) + Guanine nucleotide-binding protein …; bead-based flow cytometry RGS16-Galphao binding, fluorescence; actives lie on both sides; binding response (% of control), % at 10 µM; actives 0.38% (n = 220,000);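 further: Galphao activated by GDP with aluminum fluoride before binding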
Target sequence (O15492 whole entry, looked up): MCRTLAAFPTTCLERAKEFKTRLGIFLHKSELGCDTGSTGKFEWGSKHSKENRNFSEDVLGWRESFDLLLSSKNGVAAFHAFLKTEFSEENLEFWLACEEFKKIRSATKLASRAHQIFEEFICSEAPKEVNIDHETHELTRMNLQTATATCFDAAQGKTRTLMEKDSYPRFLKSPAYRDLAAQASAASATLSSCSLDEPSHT
Target sequence (P09471 whole entry, looked up): as the sequence (P09471 whole entry, looked up) above
RGS-Gao = modulators of RGS–Galpha-o binding, primary screen, biochemical, multiplexed beads, flow cytometry, RGS4/7/8/16/19 | actives 99% (n = 1,600) | shares compounds with RGS16-Gao | multiplexed bead flow cytometry | RGS4–Galpha-o binding response, % at 10 µM | AID 1504, 2009;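 further: fluorescently labeled Galpha-o bound to GDP with aluminium fluoride binding biotinylated RGS beads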
Biotin-avidin = disruption of biotin probe capture by avidin, counter-screen for RGS protein interaction modulators, biochemical, flow cytometry, bead-based | inhibition, % at 10 µM | streptavidin beads, fluorescein-biotin binding | 1,700 tested, under 10 active | shares compounds with RGS16-Gao;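 active means inhibition above 50%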;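 further: median green fluorescence of gated singlet beads compared with DMSO control wells; 0% = DMSO wells and 100% = complete loss of bead fluorescence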
RGS8-Gao single = RGS8-Galphao binding modulators, confirmation, biochemical, multiplexed bead flow cytometry, single concentration | shares compounds with RGS16-Gao | bead-based flow cytometry RGS8-Galphao binding, fluorescence; actives lie on both sides | binding response (% of control), % at 10 µM | actives 3% (n = 1,700) | AID 1836, 2009; in the data active means binding response below about 72% or above about 130%; inactive means in between;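 further: Galphao activated as GDP AlF4 complex before binding bead RGS8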
RGS7-Gao confirm = RGS7-Galphao binding modulators, confirmation, biochemical, multiplexed bead flow cytometry, single concentration. shares compounds with RGS16-Gao. actives 7.8% (n = 1,700). bead-based flow cytometry RGS7-Galphao binding; actives lie on both sides. AID 1837, 2009. response (percent of control binding), % at 10 µM; in the data active means response below about 75% or above about 130%; inactive means in between;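 further: fluorescent Galphao activated with GDP and aluminum fluoride binding bead-coupled RGS7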
RGS16-Gao conf = modulators of RGS16-Galphao protein binding, confirmation, biochemical, single concentration, multiplexed bead flow cytometry; shares compounds with RGS16-Gao; bead-based flow cytometry; actives lie on both sides; response (% of control binding), % at 10 µM; actives 4% (n = 1,700); AID 1838, 2009; in the data active means response below about 74% or above about 130%; inactive means in between;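 further: Galphao activated as the GDP aluminium fluoride complex binding bead-coupled RGS16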
RGS4-Gao single = modulators of RGS4-Galphao protein binding, confirmation, biochemical, single concentration, multiplexed bead flow cytometry | shares compounds with RGS16-Gao | actives lie on both sides | binding response (% of control), % at 10 µM | actives 4% (n = 1,700) | AID 1840, 2009; in the data active means binding response below about 74% or above about 130%; inactive means in between
RGS19-Gao single = regulators of RGS19-Galphao binding, confirmation, biochemical, single point, multiplexed bead flow cytometry | shares compounds with RGS16-Gao | bead-based flow cytometry RGS19-Galphao binding; actives lie on both sides | response (percent of control binding), % at 10 µM | actives 5% (n = 1,700) | AID 1841, 2009; in the data active means response below about 50% or above about 160%; inactive means in between;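 further: 100% = no compound control and 0% = blank background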
* hit, by the source's call; ? = inconclusive; . = no result given; [ ] = dose if it differs, or a comment. Shown are actives, neighbours in structure and some others; about 1.2% of the full set was active somewhere. Unless noted, how the calls were made is not given here.

SMILES	Avidin fluor	GSH fluor	RGS4-Gao reg	RGS7-Gao reg	RGS8-Gao reg	RGS16-Gao	Biotin-avidin	RGS8-Gao single	RGS7-Gao confirm	RGS16-Gao conf	RGS4-Gao single	RGS19-Gao single	others
Cc1[nH]c2ccccc2c1/C=N/Nc1ccc([N+](=O)[O-])cc1S(=O)(=O)Nc1ccc(Cl)cc1	24	16	131	128	103	126	.	.	.	.	.	.
CCOc1c(O)ccc(C2NC(=O)NC(C)=C2C(=O)OC)c1[N+](=O)[O-] (configuration not stated)	20	11	100	104	100	99	.	.	.	.	.	.
NC(=O)C1CCN(C2=C(NS(=O)(=O)c3ccccc3)C(=O)c3ccccc3C2=O)CC1	1	.	26*	?	19*	16*	0	108	99	112	107	113
O=Cc1ccc(O)c(O)c1	7	19	84	82	88	83	.	.	.	.	.	.
CCCCOc1ccc(-c2nc(=S)[nH][nH]2)cc1	4	39	93	99	.	92	0	91	104	93	101	98
COc1ccc(C2C(C(=O)NCc3ccco3)c3ccccc3C(=O)N2C)cc1 (configuration not stated)	11	10	98	97	100	98	.	.	.	.	.	.
O=C(Nn1c(-c2ccccc2)nc2ccccc2c1=O)c1cccs1	1	5	100	97	106	112	.	.	.	.	.	.
O=C(c1ccc(C(F)(F)F)cc1)C1CCCN(Cc2cccn2-c2ncccn2)C1 (configuration not stated)	11	13	105	107	104	112	.	.	.	.	.	.
COC(=O)c1ccc(C(=O)OC)c(NC(=O)CSc2ccccn2)c1	87*	21	107	157*[activator]	100	101	1	98	101	100	100	108	RGS-Gao=107*
Cc1noc(C)c1C(=O)NCc1cccs1	.	33	.	.	.	.	1	102	101	104	103	106
COc1ccc(C(c2nnnn2C2CCCC2)N2CCC(C)CC2)c(OC)c1 (configuration not stated)	.	32	188*[activator]	174*[activator]	.	.	1	102	103	102	103	113
CSC1=NSC2=NC(=O)/C(=C/c3coc4ccccc4c3=O)C(=N)N12	94*	13	150	174*[activator]	92	200	.	.	.	.	.	.	RGS-Gao=150*
COc1ccc(CSc2nnc(SCc3ccc([N+](=O)[O-])cc3)s2)cc1	6	26	100	98	102	102	.	.	.	.	.	.
O=C(NCCN1CCN(c2cccc(Cl)c2)CC1)C1CCCN(S(=O)(=O)c2cnc[nH]2)C1 (configuration not stated)	5	15	116	114	142*[activator]	203	.	.	.	.	.	.	RGS-Gao=116*
O=C(NCCc1ccccc1)c1ccc(-n2cnnn2)cc1	7	32	88	90	102	80	.	.	.	.	.	.
O=c1cc(-c2ccccc2Cl)oc2ccc([N+](=O)[O-])c(O)c12	11	19	96	96	101	103	.	.	.	.	.	.
Cc1nc2c3ccccc3nc(NNC(=O)CCC(=O)NC(C)C)n2n1	5	13	89	83	71	4.1*	1	101	97	99	98	97	RGS-Gao=89*
O=C(CCC(=O)OCc1ccc(Cl)cc1)Nc1cccc([N+](=O)[O-])c1	2	21	51	46*	58*	44	.	.	.	.	.	.	RGS-Gao=51*
COc1ccc(N2CCN(C(=O)c3ccc(COc4ccc5c(C)cc(=O)oc5c4)cc3)CC2)cc1	84*	24	180*[activator]	158*[activator]	99	100	-1	102	98	102	100	95
Oc1ccc(/C=C/c2nc(-c3ccccc3O)n(-c3ccccc3)n2)cc1	9	9	94	95	98	94	.	.	.	.	.	.
CCc1nc2ccccc2c(=O)n1NC(=O)c1c(O)c2ccccc2n(CC)c1=O	11	17	104	101	99	101	.	.	.	.	.	.
CC(C)CC(NC(=O)c1ccccc1)C(=O)OCC(=O)Nc1ccc(Br)cn1 (configuration not stated)	346*	36	137	238*[activator]	92	120	-1	96	94	93	94	101	RGS-Gao=137*
Cc1cccc(-c2nc3cc(NC(=O)C4CCCO4)ccc3o2)c1 (configuration not stated)	17	10	109	107	119	179*[activator]	0	104	104	109	104	99	RGS-Gao=109*
O=C(CN1CCN(c2ncc(C(F)(F)F)cc2Cl)CC1)NC(=O)NCc1ccccc1	21	11	102	103	102	107	.	.	.	.	.	.
OC1CCN(c2ncnc3c2nnn3Cc2c(F)cccc2Cl)CC1	.	46	131	152*[activator]	118	.	0	81	70*	78	79	77	RGS-Gao=131*
NS(=O)(=O)c1ccc(S(=O)(=O)N2CCCC2)cc1	7	25	102	104	97	89	.	.	.	.	.	.
